By AC50 is commonly meant the concentration giving half of the maximal activity seen.

Structures are written as SMILES. Records with an inconclusive call do not appear. The source holds several records for some structures; these can differ, active in one and inactive in another. The source made the active and inactive calls. Rule for the calls: active = hit-call score of the fitted dose curve at least 0.9, where 1 is the maximum; inconclusive = response in the unintended direction; inactive = score below 0.9.

Experiment [1] concerns the target Muscarinic acetylcholine receptor M1 (Homo sapiens) (UniProt P11229). Nature of the experiment: NVS_GPCR_hM1: NovaScreen (NVS) G Protein-Coupled Receptor Assay for human Muscarinic, M1 Receptor (AID 2283270). An outline of the steps: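 Actives from a duplicate 25 uM single-point screen were retested in concentration series. Binding measured as displacement of a radioligand from CHO-derived receptor preparation, 1 h incubation, filtration and scintillation counting, analysed as signal loss against DMSO.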

The test system of experiment [2] is rabbit Platelet Activating Factor Receptor (PAF), gene 100354046. Nature of the experiment: NVS_GPCR_rabPAF: NovaScreen (NVS) G Protein-Coupled Receptor Assay for rabbit Platelet Activating Factor Receptor (PAF) (AID 2283287). An outline of the steps: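 Rabbit platelet membrane preparation; radioligand displacement read by filter-based scintillation counting 1 h after dosing, loss of signal versus DMSO. Primary screen in duplicate at 25 uM, actives followed up in concentration series.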

The target of experiment [3] is human Endothelin Receptor Type B (ETB), EDNRB (gene 1910) (UniProt P24530). Briefly: NVS_GPCR_hETB: NovaScreen (NVS) G Protein-Coupled Receptor Assay for human Endothelin Receptor Type B (ETB) (AID 2283267). An outline of the steps: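 Filter-based scintillation readout of radioligand displacement, 4 h, using membranes from human astrocytoma cells. Actives from a 25 uM duplicate screen were retested in concentration-response (top 50 uM) relative to DMSO baseline.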

The target in experiment [4] is D(1A) dopamine receptor (Homo sapiens) (UniProt P21728). Briefly: NVS_GPCR_hDRD1: NovaScreen (NVS) G Protein-Coupled Receptor Assay for human Dopamine Receptor D1 (DRD1) (AID 2283269). An outline of the steps: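 Radioligand displacement binding on membranes/protein extracted from HEK293 expressing human D1, cell-free; read 1 h after dosing by filter-based scintillation counting. Primary screen in duplicate at 25 uM, actives followed up in concentration series; signal loss versus DMSO baseline.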

Experiment [5] has as its target human Leukotriene B4 Receptor 1 (LTB4-BLT1), LTB4R (gene 1241) (UniProt Q15722). Nature of the experiment: NVS_GPCR_hLTB4_BLT1: NovaScreen (NVS) G Protein-Coupled Receptor Assay for human Leukotriene B4 Receptor 1 (LTB4-BLT1) (AID 2283271). An outline of the steps: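 Cell-free human neutrophil receptor preparation, 1 h exposure, radioligand binding read by filter scintillation counting. Single 25 uM duplicate screen, then concentration series topping at 50 uM; binding loss scored against DMSO baseline.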

Experiment [6] deals with Neuropeptide Y receptor type 2 (Homo sapiens) (UniProt P49146). Nature of the experiment: NVS_GPCR_hNPY2: NovaScreen (NVS) G Protein-Coupled Receptor Assay for human Neuropeptide Receptor Y2 (NPY2) (AID 2283277). An outline of the steps: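 Chemicals were first tested in duplicate at 25 uM, then actives in singleton concentration series to 50 uM. Tracer binding to SK-N-MC-derived protein measured cell-free after 1 h via filter scintillation; signal loss relative to DMSO.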

For experiment [7], the target named is human Neurokinin, NK2 Receptor, TACR2 (gene 6865) (UniProt P21452). Briefly: NVS_GPCR_hNK2: NovaScreen (NVS) G Protein-Coupled Receptor Assay for human Neurokinin, NK2 Receptor (AID 2283278).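 Note: actives reduce bound radioligand signal relative to DMSO baseline.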 An outline of the steps: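 Radioligand binding on membranes from CHO cells expressing receptor, filter-based scintillation read 4 h after dosing. Initial duplicate screen at 25 uM, actives in concentration series; loss of signal versus DMSO.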

In experiment [8] the target is human Opioid Receptor Delta 1 (Opiate D1), OPRD1 (gene 4985) (UniProt P41143). Briefly: NVS_GPCR_hOpiate_D1: NovaScreen (NVS) G Protein-Coupled Receptor Assay for human Opioid Receptor Delta 1 (Opiate D1) (AID 2283280). The method in brief:
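Membrane preparations from CHO cells bearing the human receptor were incubated 1 h with test chemical, and bound radioligand was counted after filtration. Actives from 25 uM duplicate screening were retested in concentration-response.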

Experiment [9] addresses human Thromboxane A2 Receptor (TXA2), TBXA2R (gene 6915) (UniProt P21731). Briefly: NVS_GPCR_hTXA2: NovaScreen (NVS) G Protein-Coupled Receptor Assay for human Thromboxane A2 Receptor (TXA2) (AID 2283282).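 Note: actives reduce bound radioligand signal relative to DMSO baseline.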 The method in brief: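 Screening ran at 25 uM in duplicate, with concentration series for confirmed actives. Each test measures radioligand binding to human platelet protein after 1 h, cell-free, using filter-based scintillation detection of signal loss relative to DMSO.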

The target of experiment [10] is human Muscarinic, M4 Receptor, CHRM4 (gene 1132) (UniProt P08173). Briefly: NVS_GPCR_hM4: NovaScreen (NVS) G Protein-Coupled Receptor Assay for human Muscarinic, M4 Receptor (AID 2283274). The method in brief:
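Filter-based scintillation counting of radioligand bound to CHO-expressed human M4 preparations after 1 h; loss of signal fitted versus DMSO. Initial duplicate testing at 25 uM, concentration-response follow-up for actives.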

Experiment [11] addresses human Purinergic Receptor P2Y, P2RY1 (gene 5028) (UniProt P47900). Briefly: NVS_GPCR_hPY2: NovaScreen (NVS) G Protein-Coupled Receptor Assay for human Purinergic Receptor P2Y (AID 2283281). The method in brief:
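Filtration scintillation readout of radioligand displacement on U937 extract, measured 1 h post-dosing. Single 25 uM duplicate screen, then singleton concentration series to 50 uM for chemicals passing threshold; DMSO as baseline.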

Experiment [12] deals with Muscarinic acetylcholine receptor M3 (Homo sapiens) (UniProt P20309). Nature of the experiment: NVS_GPCR_hM3: NovaScreen (NVS) G Protein-Coupled Receptor Assay for human Muscarinic, M3 Receptor (AID 2283272). An outline of the steps: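 Radioligand displacement binding on human M3 receptor in CHO-derived membranes, 1 h incubation, filter-based scintillation counting. Primary screen in duplicate at 25 uM; actives followed up in concentration series; loss of signal versus DMSO.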

The target of experiment [13] is Muscarinic acetylcholine receptor M2 (Homo sapiens) (UniProt P08172). Briefly: NVS_GPCR_hM2: NovaScreen (NVS) G Protein-Coupled Receptor Assay for human Muscarinic, M2 Receptor (AID 2283273). An outline of the steps: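 CHO-expressed human M2 receptor preparation, competitive displacement of a radioligand read by filter-based scintillation counting after 1 h. Single 25 uM duplicate screen, then concentration-response follow-up of actives; DMSO baseline.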

In experiment [14] the target is mouse Cholecystokinin, CCK1 Receptor (CCKA), Cckar (gene 12425) (UniProt O08786). Nature of the experiment: NVS_GPCR_mCCKAPeripheral: NovaScreen (NVS) G Protein-Coupled Receptor Assay for mouse Cholecystokinin, CCK1 Receptor (CCKA) (AID 2283285). An outline of the steps: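 Chemicals were first screened in duplicate at 25 uM, with those meeting threshold (e.g., 30% inhibition) retested in singleton concentration series to 50 uM maximum. Binding of radioligand to mouse pancreatic membranes was read after 2 h by filtration and scintillation counting.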

The target in experiment [15] is rat Adrenergic, Alpha 1, Non-selective Receptor (Adra1), Adra1a (gene 29412) (UniProt P43140). Nature of the experiment: NVS_GPCR_rAdra1_NonSelective: NovaScreen (NVS) G Protein-Coupled Receptor Assay for rat Adrenergic, Alpha 1, Non-selective Receptor (Adra1) (AID 2283289). The method in brief:
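Chemicals first screened in duplicate at 25 uM, then actives tested in concentration series up to 50 uM. Binding measured as displacement of radioligand from rat forebrain membrane receptors, 1 h, filtration with scintillation readout; DMSO baseline.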

human Muscarinic, M4 Receptor, CHRM4 (gene 1132), sequence (P08173 whole entry, looked up): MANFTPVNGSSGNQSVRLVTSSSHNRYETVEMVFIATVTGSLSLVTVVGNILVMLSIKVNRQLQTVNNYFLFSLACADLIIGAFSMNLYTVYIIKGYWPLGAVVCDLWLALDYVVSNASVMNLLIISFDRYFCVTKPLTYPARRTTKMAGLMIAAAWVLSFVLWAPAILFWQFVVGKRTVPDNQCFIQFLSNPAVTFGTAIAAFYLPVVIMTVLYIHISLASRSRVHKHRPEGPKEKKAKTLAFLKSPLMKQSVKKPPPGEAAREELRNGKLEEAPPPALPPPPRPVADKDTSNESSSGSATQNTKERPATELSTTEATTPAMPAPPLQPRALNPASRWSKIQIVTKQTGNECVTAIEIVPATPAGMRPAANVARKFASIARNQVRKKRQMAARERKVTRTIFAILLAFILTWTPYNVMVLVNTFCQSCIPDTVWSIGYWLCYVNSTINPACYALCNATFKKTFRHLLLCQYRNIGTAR
human Neurokinin, NK2 Receptor, TACR2 (gene 6865), sequence (P21452 whole entry, looked up): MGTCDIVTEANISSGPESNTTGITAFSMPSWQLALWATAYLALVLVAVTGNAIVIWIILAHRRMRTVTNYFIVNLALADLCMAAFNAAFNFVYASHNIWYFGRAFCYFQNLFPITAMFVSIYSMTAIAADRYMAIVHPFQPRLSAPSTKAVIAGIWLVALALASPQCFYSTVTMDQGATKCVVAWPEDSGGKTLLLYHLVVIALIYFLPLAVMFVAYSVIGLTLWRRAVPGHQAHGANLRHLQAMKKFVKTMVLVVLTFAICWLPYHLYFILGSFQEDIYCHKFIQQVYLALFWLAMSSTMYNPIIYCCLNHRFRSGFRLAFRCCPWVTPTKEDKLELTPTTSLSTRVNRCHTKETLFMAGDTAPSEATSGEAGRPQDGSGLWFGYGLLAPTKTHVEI
human Thromboxane A2 Receptor (TXA2), TBXA2R (gene 6915), sequence (P21731 whole entry, looked up): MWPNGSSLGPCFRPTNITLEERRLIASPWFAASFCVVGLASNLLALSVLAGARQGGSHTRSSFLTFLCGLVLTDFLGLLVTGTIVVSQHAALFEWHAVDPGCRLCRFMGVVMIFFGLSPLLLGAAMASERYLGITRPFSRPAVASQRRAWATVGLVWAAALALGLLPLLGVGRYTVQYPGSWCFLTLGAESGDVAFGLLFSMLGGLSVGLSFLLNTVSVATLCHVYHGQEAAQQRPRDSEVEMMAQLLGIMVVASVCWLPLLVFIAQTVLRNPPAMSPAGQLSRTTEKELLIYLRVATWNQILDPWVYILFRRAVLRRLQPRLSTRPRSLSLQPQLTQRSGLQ
human Opioid Receptor Delta 1 (Opiate D1), OPRD1 (gene 4985), sequence (P41143 whole entry, looked up): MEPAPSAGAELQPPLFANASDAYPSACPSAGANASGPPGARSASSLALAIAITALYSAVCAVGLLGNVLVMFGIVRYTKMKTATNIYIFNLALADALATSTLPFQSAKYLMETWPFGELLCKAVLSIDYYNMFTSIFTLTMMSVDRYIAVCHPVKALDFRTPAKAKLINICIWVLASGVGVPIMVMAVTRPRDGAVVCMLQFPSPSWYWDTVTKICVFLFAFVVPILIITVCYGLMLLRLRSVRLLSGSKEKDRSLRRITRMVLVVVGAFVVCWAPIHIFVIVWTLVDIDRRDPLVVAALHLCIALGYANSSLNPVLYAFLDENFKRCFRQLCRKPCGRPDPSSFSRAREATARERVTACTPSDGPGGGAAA
Neuropeptide Y receptor type 2 (Homo sapiens), sequence (P49146 whole entry, looked up): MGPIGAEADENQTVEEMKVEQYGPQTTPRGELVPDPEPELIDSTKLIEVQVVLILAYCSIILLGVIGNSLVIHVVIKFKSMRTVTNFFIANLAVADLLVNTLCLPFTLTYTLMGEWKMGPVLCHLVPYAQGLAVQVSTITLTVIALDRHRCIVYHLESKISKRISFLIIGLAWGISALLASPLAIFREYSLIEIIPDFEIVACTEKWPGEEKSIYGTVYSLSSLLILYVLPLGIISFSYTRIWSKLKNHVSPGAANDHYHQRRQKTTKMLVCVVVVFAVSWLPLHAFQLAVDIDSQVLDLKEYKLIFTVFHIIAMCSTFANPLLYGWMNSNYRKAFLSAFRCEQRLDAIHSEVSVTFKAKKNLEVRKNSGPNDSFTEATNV
human Leukotriene B4 Receptor 1 (LTB4-BLT1), LTB4R (gene 1241), sequence (Q15722 whole entry, looked up): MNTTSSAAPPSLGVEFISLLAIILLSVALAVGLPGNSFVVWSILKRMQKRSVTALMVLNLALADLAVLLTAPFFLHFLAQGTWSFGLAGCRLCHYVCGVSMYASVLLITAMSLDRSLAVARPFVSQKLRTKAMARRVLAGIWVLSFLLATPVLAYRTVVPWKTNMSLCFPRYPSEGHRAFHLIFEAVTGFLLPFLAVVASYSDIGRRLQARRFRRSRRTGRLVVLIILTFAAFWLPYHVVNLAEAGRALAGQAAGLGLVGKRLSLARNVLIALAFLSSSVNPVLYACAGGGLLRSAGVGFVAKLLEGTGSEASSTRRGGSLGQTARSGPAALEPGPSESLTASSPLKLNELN
Muscarinic acetylcholine receptor M1 (Homo sapiens), sequence (P11229 whole entry, looked up): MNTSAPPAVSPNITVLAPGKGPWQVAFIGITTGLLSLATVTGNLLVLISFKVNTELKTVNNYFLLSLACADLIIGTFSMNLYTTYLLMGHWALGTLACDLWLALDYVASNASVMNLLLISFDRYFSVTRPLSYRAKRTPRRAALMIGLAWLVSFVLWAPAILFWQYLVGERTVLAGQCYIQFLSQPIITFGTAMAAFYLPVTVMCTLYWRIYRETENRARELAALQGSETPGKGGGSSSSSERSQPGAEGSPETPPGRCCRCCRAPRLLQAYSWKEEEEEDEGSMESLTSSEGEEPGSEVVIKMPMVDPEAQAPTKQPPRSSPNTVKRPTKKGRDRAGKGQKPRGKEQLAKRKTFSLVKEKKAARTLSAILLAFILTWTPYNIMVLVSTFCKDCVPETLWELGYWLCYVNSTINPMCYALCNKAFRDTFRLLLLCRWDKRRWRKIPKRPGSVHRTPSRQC
human Purinergic Receptor P2Y, P2RY1 (gene 5028), sequence (P47900 whole entry, looked up): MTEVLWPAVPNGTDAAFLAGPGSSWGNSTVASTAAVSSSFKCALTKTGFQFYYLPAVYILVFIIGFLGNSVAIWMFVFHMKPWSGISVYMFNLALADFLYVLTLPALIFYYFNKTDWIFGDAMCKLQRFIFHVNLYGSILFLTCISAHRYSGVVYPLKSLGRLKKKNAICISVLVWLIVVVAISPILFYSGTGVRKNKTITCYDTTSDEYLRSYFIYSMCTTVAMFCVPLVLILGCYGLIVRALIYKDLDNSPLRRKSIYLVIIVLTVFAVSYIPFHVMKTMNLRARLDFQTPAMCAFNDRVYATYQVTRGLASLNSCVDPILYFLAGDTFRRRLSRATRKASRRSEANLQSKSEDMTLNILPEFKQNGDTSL
D(1A) dopamine receptor (Homo sapiens), sequence (P21728 whole entry, looked up): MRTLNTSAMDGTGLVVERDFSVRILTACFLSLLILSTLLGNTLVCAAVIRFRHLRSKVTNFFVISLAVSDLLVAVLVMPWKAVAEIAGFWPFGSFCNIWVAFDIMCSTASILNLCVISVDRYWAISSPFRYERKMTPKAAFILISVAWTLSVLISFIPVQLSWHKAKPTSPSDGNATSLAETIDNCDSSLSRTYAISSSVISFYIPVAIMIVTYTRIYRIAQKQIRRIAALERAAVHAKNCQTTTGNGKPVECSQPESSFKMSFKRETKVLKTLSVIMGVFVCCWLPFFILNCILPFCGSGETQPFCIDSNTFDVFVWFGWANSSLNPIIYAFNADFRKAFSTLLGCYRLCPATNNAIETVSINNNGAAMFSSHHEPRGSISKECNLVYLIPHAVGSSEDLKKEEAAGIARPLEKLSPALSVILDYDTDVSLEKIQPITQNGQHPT
rat Adrenergic, Alpha 1, Non-selective Receptor (Adra1), Adra1a (gene 29412), sequence (P43140 whole entry, looked up): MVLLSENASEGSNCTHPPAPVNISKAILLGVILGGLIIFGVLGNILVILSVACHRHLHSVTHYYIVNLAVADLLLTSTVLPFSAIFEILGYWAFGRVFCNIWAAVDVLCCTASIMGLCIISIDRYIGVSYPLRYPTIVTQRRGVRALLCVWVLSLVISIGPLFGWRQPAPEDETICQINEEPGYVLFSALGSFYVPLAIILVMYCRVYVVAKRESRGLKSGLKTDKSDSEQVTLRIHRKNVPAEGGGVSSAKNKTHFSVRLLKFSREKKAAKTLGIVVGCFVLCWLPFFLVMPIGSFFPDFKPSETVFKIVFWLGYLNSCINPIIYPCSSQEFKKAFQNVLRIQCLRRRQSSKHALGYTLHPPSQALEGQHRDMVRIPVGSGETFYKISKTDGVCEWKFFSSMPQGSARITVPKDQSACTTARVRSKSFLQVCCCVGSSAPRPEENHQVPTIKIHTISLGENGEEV
mouse Cholecystokinin, CCK1 Receptor (CCKA), Cckar (gene 12425), sequence (O08786 whole entry, looked up): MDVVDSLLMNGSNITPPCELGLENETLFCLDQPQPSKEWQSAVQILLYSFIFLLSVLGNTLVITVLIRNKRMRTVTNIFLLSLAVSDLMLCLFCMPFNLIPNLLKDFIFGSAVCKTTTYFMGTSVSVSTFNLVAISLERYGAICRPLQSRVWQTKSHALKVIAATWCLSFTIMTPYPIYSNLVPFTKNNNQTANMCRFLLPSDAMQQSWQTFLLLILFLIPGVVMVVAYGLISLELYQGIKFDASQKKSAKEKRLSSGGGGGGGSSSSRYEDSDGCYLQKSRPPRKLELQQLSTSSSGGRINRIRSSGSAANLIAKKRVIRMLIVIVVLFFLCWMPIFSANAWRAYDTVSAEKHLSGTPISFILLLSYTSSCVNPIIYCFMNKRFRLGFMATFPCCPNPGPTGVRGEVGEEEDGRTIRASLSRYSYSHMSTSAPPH

With `O=C(O)CCCOc1ccc(Cl)cc1Cl`, the call in [1] was inactive. Moreover, the AC50 in experiment [2] was 15.8 µM (active).

Regarding `O=C1c2ccccc2C(=O)N1SC(Cl)(Cl)Cl`, the compound was classed as inactive in experiment [3]. Further, the AC50 in experiment [4] was 13.3 µM (active).

Take `O=C(O)C(F)(F)C(F)(F)C(F)(F)C(F)(F)C(F)(F)C(F)(F)C(F)(F)F`: the AC50 in experiment [5] was 35.2 µM (active); in experiment [9] it was 9.44 µM (active). Further, the compound was called inactive in experiment [6], in experiment [7], in experiment [8] and in [9].

As for `O=S1OCC2C(CO1)C1(Cl)C(Cl)=C(Cl)C2(Cl)C1(Cl)Cl` (stereo not drawn), the compound was classed as inactive in experiment [10].

Consider `O=S(=O)(O)C(F)(F)C(F)(F)C(F)(F)C(F)(F)C(F)(F)C(F)(F)C(F)(F)C(F)(F)F`, for which the AC50 in experiment [5] was 30.1 µM (active) [middle of 4 runs]; in experiment [11], 15.8 µM (active); in experiment [9], 15.8 µM (active) [middle of 4 runs]. Besides, the compound was classed as inactive in [6], in experiment [7], in experiment [8], in [9] and in experiment [2].

For the compound `CC[C@H](C)[C@H]1O[C@]2(C=C[C@@H]1C)C[C@@H]1C[C@@H](C/C=C(\C)[C@@H](O[C@H]3C[C@H](OC)[C@@H](O[C@H]4C[C@H](OC)[C@@H](O)[C@H](C)O4)[C@H](C)O3)[C@@H](C)/C=C/C=C3\CO[C@@H]4[C@H](O)C(C)=C[C@@H](C(=O)O1)[C@]34O)O2` (tested in a mixture with another compound), the AC50 in [7] was 6.9 µM (active).

With `CCOc1nc(NC)nc(NC(=O)NS(=O)(=O)c2ccccc2C(=O)OC)n1`, the result in experiment [2] was inactive.

In the case of `CC(C)(C)C(O)C(Oc1ccc(Cl)cc1)n1cncn1` (stereo not drawn), the result in experiment [11] was inactive.

Take `CCOC1Oc2ccc(OS(C)(=O)=O)cc2C1(C)C` (stereo not drawn): the compound was classed as inactive in [6].

As to `CCOCN(C(=O)CCl)c1c(C)cccc1CC`, in experiment [10], the call was inactive. In addition, the AC50 in experiment [2] was 15.2 µM (active).

For `CCc1ccc(C(=O)NN(C(=O)c2cc(C)cc(C)c2)C(C)(C)C)cc1`, the call in experiment [1], in experiment [5] and in experiment [10] was inactive. The AC50 is 0.194 µM (active) in experiment [12] and 0.152 µM (active) in experiment [13].

On to `O=C(Nc1ccccc1)Nc1cnns1`, for which the compound was called inactive in [2].

Take `CC(C)OC(=O)Nc1cccc(Cl)c1`: the AC50 in experiment [14] is 15.7 µM (active). In addition, the compound was classed as inactive in experiment [15].

`ClC1C(Cl)C(Cl)C(Cl)C(Cl)C1Cl` (stereo not drawn): in experiment [15], the call was inactive.

Take `N#Cc1c(Cl)c(Cl)c(Cl)c(C#N)c1Cl`: the half-maximal activity concentration (AC50) in experiment [4] was 15.5 µM (active).

Take `CCS(=O)(=O)c1cccnc1S(=O)(=O)NC(=O)Nc1nc(OC)cc(OC)n1`: the compound was called inactive in experiment [2].

For `Cc1cc(C)nc(NC(=O)NS(=O)(=O)c2ccccc2C(=O)OC2COC2)n1`, the call in experiment [8] and in experiment [2] was inactive.

Values taken from PubChem BioAssay (EPA / NIEHS).
